HTR5A ag = activates human HTR5A in OPRM1-OPRD1 agonist counter-screen. HTR5A agonist assay, luminescence, cell-based. activation, % at 9.3 µM. 340,000 tested, 0.61% active; in the data active = activation mostly above about 9.5%, no sharp cut-off; inactive = mostly below about 7.6%
Target sequence (P47898 whole entry, looked up): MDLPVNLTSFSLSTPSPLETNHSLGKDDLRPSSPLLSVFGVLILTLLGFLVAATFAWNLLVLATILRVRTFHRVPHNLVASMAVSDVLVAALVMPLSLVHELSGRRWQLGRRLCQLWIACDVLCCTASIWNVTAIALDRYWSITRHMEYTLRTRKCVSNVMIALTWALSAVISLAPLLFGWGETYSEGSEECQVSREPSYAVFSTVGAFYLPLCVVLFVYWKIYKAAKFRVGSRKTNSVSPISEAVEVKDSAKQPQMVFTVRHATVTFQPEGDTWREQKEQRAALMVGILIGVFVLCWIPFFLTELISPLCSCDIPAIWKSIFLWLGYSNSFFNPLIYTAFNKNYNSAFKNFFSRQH
MOR-DOR inv ag = mu-delta opioid heterodimer inverse agonism; P35372+P41143; cell-based MOR-DOR heterodimer luminescence; inhibition, % at 9.3 µM; 340,000 tested, 0.21% active; AID 504357; in the data active = inhibition above about 22%, passing the limit was not always enough
HTR5A inv ag = inverse agonist of human HTR5A in OPRM1-OPRD1 counter-screen | P47898 | HTR5A cell line, luminescence, inverse agonism | inhibition, % at 9.3 µM | 340,000 tested, 0.083% active | AID 504634; in the data active = inhibition mostly above about 23%, no sharp cut-off; inactive = mostly below about 18%
OPRM1-OPRD1 ag = agonists of human mu-delta opioid receptor heterodimerization; P35372+P41143; cells, OPRM1-OPRD1 heterodimerization, luminescence; activation, % at 9.3 µM; 340,000 tested, 0.3% active; in the data active = activation above about 18%
MOR-DOR inv conf = confirmation of human OPRM1-OPRD1 heterodimerization inverse agonists; AID 504900; inhibition, % at 9.3 µM; 580 tested, 20% active; shares compounds with MOR-DOR inv ag; cells expressing OPRM1/OPRD1 heterodimer, luminescence; in the data active = inhibition above about 32%
HTR5A inv count = HTR5A inverse agonism, opioid heterodimer counter-screen | 580 tested, under 10 active | shares compounds with MOR-DOR inv ag | inhibition, % at 9.3 µM | HTR5A-expressing cells, luminescence; call rule not given here
Large screens that a line does not name were inactive (follow-up assays come after a bar, where shown). A selection: hits, their analogues and other compounds. The true share with any hit is near 1.1%.

O=C(CSc1nc2ccccc2c(=O)n1-c1ccccc1F)Nc1ccc2c(c1)CCC2	none
COc1cccc(C(=O)NC(=S)Nc2nnn(C)n2)c1	MOR-DOR inv ag 28 | MOR-DOR inv conf inactive | HTR5A inv count inactive
Cc1ccc(C(=O)CC2(O)C(=O)N(C)c3ccc(Br)cc32)c(C)c1 (stereo not given)	none
Cc1ccc(NC(=S)NNc2ncc(C(F)(F)F)cc2Cl)c(C)c1	MOR-DOR inv ag 49 | MOR-DOR inv conf inactive | HTR5A inv count inactive
COc1ccc(-c2cc3c(nn2)-c2ccccc2C3=O)cc1	MOR-DOR inv ag 91 | MOR-DOR inv conf 75 | HTR5A inv count inactive
COCCN(CC1CCCN(C2Cc3ccccc3C2)C1)C(=O)c1cccc(C)c1 (stereo not given)	none
Cn1cnc([N+](=O)[O-])c1S(=O)(=O)Oc1ccc(Cl)cc1	MOR-DOR inv ag 39.5 | MOR-DOR inv conf inactive | HTR5A inv count inactive
CC1(C)CC(CC(=O)NC(=S)Nc2ccc([N+](=O)[O-])cc2)C(=O)O1 (stereo not given)	MOR-DOR inv ag 34.6 | MOR-DOR inv conf inactive | HTR5A inv count inactive
C[C@H]1CN([C@@H](C)CO)C(=O)c2cccc(NC(=O)c3nc4ccccc4s3)c2O[C@H]1CN(C)C(=O)Nc1ccc(F)cc1	none
O=C(CNC(=O)C1CCCCC1)OCC(=O)c1cccc(Cl)c1	MOR-DOR inv ag 36 | MOR-DOR inv conf inactive | HTR5A inv count inactive
CC(C)(C)c1nnc(NC(=S)Nc2ccccc2)s1	MOR-DOR inv ag 38 | MOR-DOR inv conf inactive | HTR5A inv count inactive
Cc1ccc(NC(=S)NNC(=O)c2nn(C)cc2Cl)cc1	MOR-DOR inv ag 29.1 | MOR-DOR inv conf inactive | HTR5A inv count inactive
O=C(CNC(=O)c1ccc(Br)o1)OCC(=O)c1cccc([N+](=O)[O-])c1	MOR-DOR inv ag 83, HTR5A inv ag 36 | MOR-DOR inv conf inactive | HTR5A inv count inactive
CN(C)S(=O)(=O)c1ccc(/C(O)=C2/C(=O)C(=O)N(Cc3cccnc3)C2c2cccs2)cc1 (stereo not given)	MOR-DOR inv ag 39.5 | MOR-DOR inv conf inactive | HTR5A inv count inactive
COc1ccc(-c2csc3ncnc(N4CCN(c5cccc(C)c5C)CC4)c23)cc1	MOR-DOR inv ag 40 | MOR-DOR inv conf inactive | HTR5A inv count inactive
CCN1CCN(C(=O)CN2C(=O)COc3ccc(C)cc32)CC1	MOR-DOR inv ag 12 | MOR-DOR inv conf inactive | HTR5A inv count inactive
Cc1cc(C(=O)NNc2ccc(C)c(C)c2)no1	MOR-DOR inv ag 57.8 | MOR-DOR inv conf inactive | HTR5A inv count inactive
CCC(CC)CN1CCC(CN2C(=S)NC[C@@H]2CC(C)C)CC1	none
COc1ccc(C[C@@H]2OC3(C=CC(=O)C=C3)O[C@H]2Cc2ccc(OC)cc2)cc1	MOR-DOR inv ag 39 | MOR-DOR inv conf inactive | HTR5A inv count inactive
CCN(CC(=O)NCc1ccc(Cl)cc1)C(=O)c1cc(OC)cc(OC)c1	none
COc1cc(CO)c(OC)c([N+](=O)[O-])c1	none
CN(CCO)c1ccc(-c2nn(C)c(=O)c3ccccc23)cc1[N+](=O)[O-]	none
Cc1cccc(-c2cc3c(nn2)-c2ccccc2C3=O)c1	MOR-DOR inv ag 88 | MOR-DOR inv conf inactive | HTR5A inv count inactive
NC(N)=NS(=O)(=O)c1ccc(N=C2C(=O)Nc3ccccc32)cc1	MOR-DOR inv ag 53 | MOR-DOR inv conf 70 | HTR5A inv count inactive
CCOc1ccc2c(c1)C(=O)C(=O)N2CC1COc2ccccc2O1 (stereo not given)	none
Cc1cc(C)c(-c2c(O)c3c(n(C)c2=O)CC(C)(C)CC3=O)c(C)c1	none
Cc1cccc(C)c1NC(=S)NNc1ncc(C(F)(F)F)cc1Cl	MOR-DOR inv ag 32 | MOR-DOR inv conf inactive | HTR5A inv count inactive
N/C(=N\OC(=O)c1ccc(Cl)cc1Cl)c1cccnc1	none
Cc1cc(C(=O)OCC(=O)c2ccc(Cl)c([N+](=O)[O-])c2)c2cccc(C)c2n1	MOR-DOR inv ag 34 | MOR-DOR inv conf inactive | HTR5A inv count inactive
O=C1C(=O)N(Cc2cccs2)c2ccccc21	MOR-DOR inv ag 48 | MOR-DOR inv conf inactive | HTR5A inv count inactive
CC1=C(C)C(=O)C(N2CCOCC2)=CC1=O	MOR-DOR inv ag 47 | MOR-DOR inv conf inactive | HTR5A inv count inactive
O=C1c2ccccc2C(=O)c2c(/C=C/N3CCCCC3)ccnc21	none
O=C(CN1C(=O)C(=O)c2ccccc21)NCCc1ccccc1	MOR-DOR inv ag 56.4 | MOR-DOR inv conf inactive | HTR5A inv count inactive
Cc1ccc(C2C(C(=O)c3cc4ccccc4o3)=C(O)C(=O)N2CCN2CCOCC2)o1 (stereo not given)	MOR-DOR inv ag 42 | MOR-DOR inv conf inactive | HTR5A inv count inactive
Cc1ccc(C(=O)NC(=S)N2CCN(C)CC2)cc1Br	none
O=S(=O)(Cc1ccccc1)N(O)c1ccccc1	MOR-DOR inv ag 43 | MOR-DOR inv conf inactive | HTR5A inv count inactive
CC(=O)N(/N=C1\Sc2ccccc2C1=O)c1ccccc1	MOR-DOR inv ag 34 | MOR-DOR inv conf inactive | HTR5A inv count inactive
O=c1c2cc(Cl)ccc2[nH]c(=S)n1Cc1ccccn1	MOR-DOR inv ag 72 | MOR-DOR inv conf 55 | HTR5A inv count inactive
CC1CCCC(NC(=O)c2ccc3snnc3c2)C1C (stereo not given)	none
CN(C)CCC1(C2=CCCC2)CC/C(=C/c2ccc(Cl)cc2)C1=O (stereo not given)	none
Cn1cc(/C=C2\SC(=O)NC2=S)c2ccccc21	MOR-DOR inv ag 28.1 | MOR-DOR inv conf inactive | HTR5A inv count inactive
COc1ccc(NC(=O)c2cccs2)cn1	none
CCN1C(=O)[C@H]2[C@@H](c3ccc(-c4ccc(F)cc4)cc3)N[C@@](C)(C(=O)OC)[C@H]2C1=O	none
O=Cc1c(NCc2ccccc2Cl)c2ccccc2[nH]c1=O	none
Nc1c(Cl)ncnc1N/N=C/c1ccc2ccccc2n1	MOR-DOR inv ag 32.5 | MOR-DOR inv conf inactive | HTR5A inv count inactive
CSc1ccc(CCNC(=O)c2cc(-c3ccccc3)c(N3CCOCC3)s2)cc1	none
CCOc1ccc2nc(-c3cc(NC(C)=O)ccc3O)sc2c1	MOR-DOR inv ag 27 | MOR-DOR inv conf inactive | HTR5A inv count inactive
CC(=O)N1CCc2c(sc(NC(=O)Cc3ccc(C)cc3C)c2C#N)C1	none
Cc1cc(NC(=O)CSc2nc3c([nH]c4ccccc43)c(=O)n2-c2ccccc2F)no1	MOR-DOR inv ag 34 | MOR-DOR inv conf inactive | HTR5A inv count inactive
COc1ccc(C2Nc3ccccc3C(=O)N2Cc2ccco2)cc1CN1C(=O)c2ccccc2C1=O (stereo not given)	none
CSCCC(NC(=O)c1ccco1)C(=O)NCC(C)(C)N1CCOCC1 (stereo not given)	none
CC(=O)Nc1ccc(NC(=O)C(C)Oc2ccc(C)nc2[N+](=O)[O-])cc1 (stereo not given)	none
CCC1C(=O)C[C@H]2CCN3C(=O)CCCC1C23 (stereo not given in full)	none
Cc1ccc(N=C2C(=O)Nc3ccccc32)cc1	MOR-DOR inv ag 49 | MOR-DOR inv conf inactive | HTR5A inv count inactive
Cc1ccc2c(Cl)c(C(=O)NC3CC3)sc2c1	none
O=C1c2ccccc2-c2c1nc1c([n+]2[O-])CCCC1	MOR-DOR inv ag 93 | MOR-DOR inv conf inactive | HTR5A inv count inactive

Screening data (PubChem BioAssay)
